Here are results for three compounds from PubChem BioAssay AID720564 (Broad Institute, 2013).

Some of the results follow. The source made the active and inactive calls.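 The calls were made as follows: active = luminescence drop, with half-maximal potency fitted within twice the sample's top valid dose (cut at about 70 µM in these data); inactive = the rest, including signal moving the wrong way.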

The assay can be described thus: dual-tagged ARNT PAS-B bead signal quenchers – biochemical, dry powder, artefact control for ARNT/TACC3 disruptor project, dose response (AID 720564). Particulars: Dual-tagged His-ARNT PASB-GST AlphaScreen artifact counter-screen. In general terms: Alpha assays give light when donor and acceptor beads are brought close together.
Turning to `O=C(CSc1ccc(-c2ccccn2)nn1)Nc1ccccc1`, the half-maximal activity concentration (AC50) (usually the midpoint of the concentration-response curve, whichever way the signal moves) is 15.3 µM (active).

Take `COc1ccc(-c2nnc(NC(=O)c3ccc(S(=O)(=O)N4CCC(C)CC4)cc3)o2)cc1`: the AC50 is 67.7 µM (active).

For `CCCCC(=O)NC(c1ccco1)c1ccc2cccnc2c1O` (stereo not drawn), the AC50 was 13.8 µM (active).
